Source: PubChem (National Center for Advancing Translational Sciences (NCATS))
KB-V1 MDR tox: KB-V1 MDR subline cytotoxicity | KB-V1 MDR cells viability, CellTiter-Glo, 72 h | Potency, µM (doses to about 46.1 µM), most hits filed as cytotoxic | 400,000 tested, 3.4% active; also: potency is read from the fitted curve at half-maximal effect; % is scaled to controls: 0 for no effect and ±100 for the full control effect; nearly all actives have a fitted effect of over 60% in size
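KB-V1 cells (P-gp-expressing MDR subline of KB-3-1) in phenol-red-free DMEM with 10% FBS were exposed to library compounds over a concentration series for 72 h at 37 degrees C. Viability read by CellTiter-Glo luminescence; concentration-effect curves fitted after normalization.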
KB-3-1 cytotox: KB-3-1 parental cell cytotoxicity. Potency, µM (top dose mostly 46.1 µM), hits mostly cytotoxic. 400,000 tested, 1.4% active. KB-3-1 viability, CellTiter-Glo ATP luminescence, 72 h; also: potency is read from the fitted curve at half-maximal effect; % is scaled to controls: 0 for no effect and ±100 for the full control effect; nearly all actives have a fitted effect of over 60% in size
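Cells are dispensed, compounds pinned in, plates held at 37 °C for 72 h, then CellTiter-Glo is added and luminescence read after 10 minutes. Cell line: parental KB-3-1 in phenol-red-free DMEM, 10% FBS.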
D3 antag: D3 dopamine receptor (human) antagonism; max response, negative = inhibition, %; 360,000 tested, 2.5% active; D3R cells, DiscoveRx beta-arrestin luminescence, antagonist mode; active compounds read low; AID 652054; in the data active = max response below about -50%; inconclusive = no clear call, values can overlap the other calls; also: % is scaled to controls: 0 for no effect and ±100 for the full control effect
Target sequence (P35462 whole entry, looked up): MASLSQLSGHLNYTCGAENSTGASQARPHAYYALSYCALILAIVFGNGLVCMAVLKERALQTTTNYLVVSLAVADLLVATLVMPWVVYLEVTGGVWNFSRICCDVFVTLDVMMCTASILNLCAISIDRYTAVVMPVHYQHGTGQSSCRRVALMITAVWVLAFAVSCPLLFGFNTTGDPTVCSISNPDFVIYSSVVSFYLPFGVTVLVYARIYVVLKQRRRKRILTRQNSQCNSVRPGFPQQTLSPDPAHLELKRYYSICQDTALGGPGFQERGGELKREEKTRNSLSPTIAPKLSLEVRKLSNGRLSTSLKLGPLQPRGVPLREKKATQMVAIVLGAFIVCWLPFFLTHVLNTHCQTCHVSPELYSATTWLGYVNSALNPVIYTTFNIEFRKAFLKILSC
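Cells expressing the human receptor were seeded at 1500 cells/well, incubated overnight at 37 degrees C in 5% CO2, then exposed to library compounds with dopamine controls for 90 minutes at 37 degrees C before luminescent detection.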
MCF10A rereplic: DNA re-replication induction in MCF 10a cells; Potency, µM (series often up to 46.1 µM), for inactives: top-dose activity, positive = re-replication, usual class: activators; 350,000 tested, 2.9% active; MCF 10A DNA re-replication, Hoechst nuclear intensity, 48 h; also: potency is read from the fitted curve at half-maximal effect; % of control where 0% means no effect; nearly all actives have a fitted effect of over 50% in size
D3 ag: activates the human D3 dopamine receptor; P35462; D3R DiscoveRx beta-arrestin cells, luminescence, 90 min; max activation, %; 410,000 tested, 0.58% active; in the data active = max activation above about 30%; also: 0% is about no effect
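Cells at 1500/well, incubated overnight, then treated with pinned compounds (dopamine as control) for 90 min at 37 degrees C. DiscoveRx reagent added for 30 - 60 minutes at room temperature; luminescence read.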
SW480 rereplic: DNA re-replication induction in SW480 cells | SW480 DNA re-replication, Hoechst DNA content imaging, 48 h | Potency, µM (highest dose often 46.1 µM), for the others: top-dose re-replication activation, actives largely listed as activators | 340,000 tested, 1.8% active | AID 624297; also: potency is read from the fitted curve at half-maximal effect; % of control where 0% means no effect; nearly all actives have a fitted effect of over 55% in size
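Image-based DNA-content assay: after two days of treatment, nuclei were labelled with the DNA dye Hoechst and imaged, and hits were compounds raising the count of nuclei showing high fluorescence intensity.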
Numbers without * were called inactive; ! = repeats disagree; [ ] = dose if it differs, or a comment. An excerpt weighted towards active compounds, which were near 8.9% of everything screened. Unless noted, calls follow the shape of the dose curve; as a rule, active = well fitted curve in the direction sought with a large enough effect; inconclusive = small, poorly fitted or top-dose-only effect, or another doubt; inactive = no such curve, though single readings can be large; an effect the other way counts as inactive or inconclusive.

CCC(C)(C)n1nnnc1C(C(C)C)N(CCN1CCOCC1)Cc1cc2cccc(C)c2[nH]c1=O (configuration not stated) was read as KB-V1 MDR tox 14.6µM*, KB-3-1 cytotox inactive, D3 antag 5.9, MCF10A rereplic 4.1%, D3 ag 3.3 and SW480 rereplic 3.3%.
Screening CSc1nc(N)nc(SCCS(=O)(=O)c2ccc(Cl)cc2)c1C#N returned KB-V1 MDR tox inconclusive, KB-3-1 cytotox inactive, D3 antag -15.2, MCF10A rereplic 13µM*, D3 ag -15.7 and SW480 rereplic inconclusive.
Screening CCC(C)C(=O)Nc1ccc(S(=O)(=O)N2CCCC2)cc1 (configuration not stated) returned KB-V1 MDR tox inactive, KB-3-1 cytotox inactive, D3 antag -8.2, MCF10A rereplic inconclusive, D3 ag 0.3 and SW480 rereplic inconclusive.
Screening Cc1ccc(NC(=O)Cn2c(O)c(N=NC(=O)c3cc4ccccc4cc3O)c3ccccc32)cc1 returned KB-V1 MDR tox inconclusive, KB-3-1 cytotox inconclusive, D3 antag 0.0, MCF10A rereplic inconclusive, D3 ag -21.2 and SW480 rereplic inconclusive.
For O=C1C(N2CCOCC2)=C(n2nnc3ccccc32)C(=O)c2ccccc21 the results were KB-V1 MDR tox 4.11µM*, KB-3-1 cytotox inactive, D3 antag -23.7, MCF10A rereplic inconclusive, D3 ag -16.3 and SW480 rereplic inconclusive.
For Cc1ccc(CNC(=O)c2c(C)oc3ncnc(N4CCOCC4)c23)cc1 the results were D3 ag -1.0.
`CCOc1cc(C2C(C(=O)Nc3ccccc3)=C(C)Nc3ncnn32)cc(Br)c1O` (configuration not stated) gave KB-V1 MDR tox inconclusive, KB-3-1 cytotox inactive and D3 ag 4.2.
Cc1cc(C)n(-c2ccc(Cl)c(C(=O)NCc3ccccc3)n2)n1 was read as KB-V1 MDR tox 11.6µM*, KB-3-1 cytotox inactive, D3 antag 2.5, MCF10A rereplic -8.9%, D3 ag -3.6 and SW480 rereplic -0.3%.
For CC(=O)c1sc(Nc2nc3cc4c(cc3s2)OCO4)nc1C the results were KB-V1 MDR tox inconclusive, KB-3-1 cytotox inactive, D3 antag -6.7, MCF10A rereplic 18.4µM*, D3 ag 1.3 and SW480 rereplic 20.6µM*.
`Cn1c(CN2CCCCC2)c(C#N)c2ccccc21` gave KB-V1 MDR tox inactive, KB-3-1 cytotox inactive, D3 antag -78.3*, MCF10A rereplic -6.3%, D3 ag -64.5 and SW480 rereplic -0.1%.
`CC(/C=N/NC(=O)c1cc(-c2ccncc2)nc2ccccc12)=C\c1ccco1` gave KB-V1 MDR tox 1.46µM*, KB-3-1 cytotox inconclusive, D3 antag -11.1, MCF10A rereplic inconclusive, D3 ag 8.5 and SW480 rereplic 0.92µM*.
For Cn1cc(CCCC(=O)NCc2ccccc2Cl)c2ccccc21 the results were D3 ag 8.9.
CCCS(=O)(=O)c1c(S(=O)(=O)CCC)c2cc(CC)ccn2c1C(=O)c1ccc(Cl)cc1 was read as KB-V1 MDR tox inactive, KB-3-1 cytotox inactive and D3 ag -8.2.
O=C(NCc1ccc(Cl)cc1)C1CCN(c2nn3cc(-c4ccc(F)cc4)nc3s2)CC1 was read as KB-V1 MDR tox inactive, KB-3-1 cytotox inactive and D3 ag 5.8.
`OCCN1CCN(CC/C=C2/c3ccccc3Sc3ccc(Cl)cc32)CC1` gave KB-V1 MDR tox inactive, KB-3-1 cytotox inactive, D3 antag -12.3, MCF10A rereplic 4.61µM*, D3 ag 0.0 and SW480 rereplic 29.1%.
Screening CCCn1c(SCC(=O)NCC)nc2sc3c(c2c1=O)CCC3 returned KB-V1 MDR tox inconclusive, KB-3-1 cytotox inactive, D3 antag -20.5, MCF10A rereplic 18.5%, D3 ag -3.0 and SW480 rereplic 2.9%.
COc1ccc(CCN(C)CC(O)COC(c2ccc(F)cc2)c2ccc(F)cc2)cc1OC (configuration not stated) was read as KB-V1 MDR tox inconclusive, KB-3-1 cytotox inconclusive, D3 antag -61.2*, MCF10A rereplic inconclusive, D3 ag -20.1 and SW480 rereplic inconclusive.
`CCOc1ccc(-n2c(=O)c3c(C)c(C)sc3n(CC(=O)C(C)(C)C)c2=O)cc1` gave KB-V1 MDR tox inactive, KB-3-1 cytotox inactive and D3 ag 1.2.
For CC(C)(C)c1nc2ccccc2c2nnc(SCC(=O)NCc3ccco3)n12 the results were KB-V1 MDR tox 5.17µM*, KB-3-1 cytotox inactive, D3 antag 8.8, MCF10A rereplic -8.8%, D3 ag 8.6 and SW480 rereplic 1.3%.
Screening Cc1noc(NS(=O)(=O)c2ccc(NC(=O)CSc3nc4c(cc3C#N)CCCCC4)cc2)c1C returned KB-V1 MDR tox inactive, KB-3-1 cytotox inactive, D3 antag 8.1, MCF10A rereplic 20.6µM*, D3 ag 5.9 and SW480 rereplic 18.3%.
For COC(=O)c1c(NC(=O)c2nc(SCc3cccc(C)c3)ncc2Cl)sc2c1CCCC2 the results were KB-V1 MDR tox inactive, KB-3-1 cytotox inactive and D3 ag -11.0.
`N#Cc1c(NC(=O)c2cnccn2)sc2c1CCCC2` gave KB-V1 MDR tox 16.4µM*, KB-3-1 cytotox inconclusive, D3 antag 4.4, MCF10A rereplic inconclusive, D3 ag -4.3 and SW480 rereplic 5.8µM*.
CCOC(=O)c1cnc2c(ccc3ccccc32)c1Nc1ccc(Cl)cc1 was read as KB-V1 MDR tox inactive, KB-3-1 cytotox inactive and D3 ag -16.6.
`CCOC(=O)COc1cc2c(C(=O)OCC)c(C)oc2cc1Br` gave KB-V1 MDR tox inactive, KB-3-1 cytotox inactive, D3 antag -5.9, MCF10A rereplic 12.2%, D3 ag 34.7* and SW480 rereplic -1.2%.
Screening Cc1ccc2nc(N3CCC(C(=O)O)CC3)nc(-c3ccccc3)c2c1 returned KB-V1 MDR tox inactive, KB-3-1 cytotox inactive, D3 antag 24.2, MCF10A rereplic 20.6µM*, D3 ag -0.8 and SW480 rereplic 0.1%.
Screening CC1(C)Cc2nc3sc4c(=O)n(CC(=O)NCc5ccccc5)cnc4c3cc2CO1 returned KB-V1 MDR tox 3.66µM*, KB-3-1 cytotox 2.59µM*, D3 antag 16.9, MCF10A rereplic 6.51µM*, D3 ag 14.2 and SW480 rereplic inconclusive.
